Experimental data published in PubChem BioAssay (NCATS).
Where “and” joins values, the source holds several entries; their conditions need not be identical. Equal entries are not always repeated. Records with an inconclusive call do not appear. Calls of active or inactive are those of the source. Calls come from the whole dose curve; as a rule, active = well fitted curve in the direction sought with a large enough effect; inconclusive = small, poorly fitted or top-dose-only effect, or another doubt; inactive = no such curve, though single readings can be large; an effect the other way counts as inactive or inconclusive.

Columns and labels:
NIH3T3 [1] = assay: Cytotoxic Profiling of Annotated Libraries Using Quantitative High-Throughput Screening (AID 1296008); details: Five cell lines viability, CellTiter-Glo ATP luminescence, 48-72 h; max response: hits give low values; note: nearly all actives have a fitted effect of over 60% in size
Outline: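 Cytotoxicity was measured as CellTiter-Glo ATP luminescence, read after 10 min at room temperature. Compound treatment of the cells lasted 48 or 72 hr at 37 degrees Celsius in a qHTS format.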

HACAT = assay: qHTS assay to identify novel small-molecules to repurpose for Merkel cell carcinoma treatment (AID 1296009); details: MCC and control cell lines, CellTiter-Glo viability, 72 h; at 44.8 µM (top of the series) unless noted; note: nearly all actives have a fitted effect of over 60% in size
Outline: (§1)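 After compound transfer in DMSO, plates were kept 72 hr at 37 degree celsius. Luminescent ATP signal from CellTiter-Glo served as viability measure, normalized against DMSO and no-cell controls.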

MCC-13 = assay: as above; details: MCC and control cell lines, CellTiter-Glo viability, 72 h; series mostly up to 46 µM
Outline: as §1

MKL-1 = assay: as above; details: MCC and control cell lines, CellTiter-Glo viability, 72 h; series mostly up to 46 µM
Outline: as §1

MKL-2 = assay: as above; details: MCC and control cell lines, CellTiter-Glo viability, 72 h; series mostly up to 46 µM
Outline: as §1

UISO = assay: as above; details: MCC and control cell lines, CellTiter-Glo viability, 72 h; series mostly up to 46 µM
Outline: as §1

WaGa = assay: as above; details: MCC and control cell lines, CellTiter-Glo viability, 72 h; series mostly up to 46 µM
Outline: as §1

C33A = assay: Primary qHTS to identify gynecologic anti-cancer compounds using libraries of approved drugs and bioactive compounds (AID 1345084); details: Gynecologic cancer cell panel viability, ATPlite luminescence, 48 h; series mostly up to 57.5 µM; note: nearly all actives have a fitted effect of over 55% in size
Outline: (§2)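 Luminescence from the ATPlite ATP-monitoring reagent indicates viable cell number; lower signal means cytotoxicity. Cells received compound 16 h after seeding and were exposed for 48 h across five concentrations.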

CAOV3 = assay: as above; details: Gynecologic cancer cell panel viability, ATPlite luminescence, 48 h; series mostly up to 57.5 µM
Outline: as §2

CASKI = assay: as above; details: Gynecologic cancer cell panel viability, ATPlite luminescence, 48 h; series mostly up to 57.5 µM
Outline: as §2

Es-2 = assay: as above; details: Gynecologic cancer cell panel viability, ATPlite luminescence, 48 h; series mostly up to 57.5 µM
Outline: as §2

HeLa = assay: as above; details: Gynecologic cancer cell panel viability, ATPlite luminescence, 48 h; series mostly up to 57.5 µM
Outline: as §2

JEG-3 = assay: as above; details: Gynecologic cancer cell panel viability, ATPlite luminescence, 48 h; series mostly up to 57.5 µM
Outline: as §2

OV90 = assay: as above; details: Gynecologic cancer cell panel viability, ATPlite luminescence, 48 h; series mostly up to 57.5 µM
Outline: as §2

PA-1 = assay: as above; details: Gynecologic cancer cell panel viability, ATPlite luminescence, 48 h; series mostly up to 57.5 µM
Outline: as §2

SKOV3 = assay: as above; details: Gynecologic cancer cell panel viability, ATPlite luminescence, 48 h; series mostly up to 57.5 µM
Outline: as §2

MCC-26 = assay: qHTS assay to identify novel small-molecules to repurpose for Merkel cell carcinoma treatment (AID 1296009); details: MCC and control cell lines, CellTiter-Glo viability, 72 h; series mostly up to 46 µM; note: nearly all actives have a fitted effect of over 60% in size
Outline: as §1

NIH3T3 [2] = assay: as above; details: MCC and control cell lines, CellTiter-Glo viability, 72 h; at 44.8 µM (top of the series) unless noted
Outline: as §1

Hek293T [3] = assay: Primary qHTS to identify gynecologic anti-cancer compounds using libraries of approved drugs and bioactive compounds (AID 1345084); details: Gynecologic cancer cell panel viability, ATPlite luminescence, 48 h, control line for the selectivity index; series mostly up to 57.5 µM; note: nearly all actives have a fitted effect of over 55% in size
Outline: as §2

HEK293T [4] = assay: qHTS assay to identify novel small-molecules to repurpose for Merkel cell carcinoma treatment (AID 1296009); details: MCC and control cell lines, CellTiter-Glo viability, 72 h; at 44.8 µM (top of the series) unless noted; note: nearly all actives have a fitted effect of over 60% in size
Outline: as §1
% is set by controls: 0 for no effect and ±100 for the full control effect; potency is the fitted concentration of half-maximal effect.

CC(N)C(=O)OC(C)(C)Cc1ccc(Cl)cc1 (stereo unspecified)
inactive: max response (NIH3T3 [1]) -1.5% | outcome (HACAT) | Potency (MCC-13) | Potency (MKL-1) | Potency (MKL-2) | Potency (UISO) | Potency (WaGa) | Potency (C33A) | Potency (CAOV3) | Potency (CASKI) | Potency (Es-2) | Potency (HeLa) | Potency (JEG-3) | Potency (OV90) | Potency (PA-1) | Potency (SKOV3)

Nc1ccc(O)c(C(=O)O)c1
inactive: outcome (NIH3T3 [1]) | outcome (HACAT) | Potency (MCC-13) | Potency (MCC-26) | Potency (MKL-1) | Potency (MKL-2) | outcome (NIH3T3 [2]) | Potency (UISO) | Potency (WaGa) | Potency (C33A) | Potency (CAOV3) | Potency (CASKI) | Potency (Es-2) | Potency (HeLa) | Potency (Hek293T [3]) | Potency (JEG-3) | Potency (OV90) | Potency (PA-1) | Potency (SKOV3)

CC(C(=O)O)c1ccc2c(c1)[nH]c1ccc(Cl)cc12 (stereo unspecified)
inactive: max response (NIH3T3 [1]) 1.25% and 0.838% | outcome (HACAT) | outcome (HEK293T [4]) | Potency (MCC-13) | Potency (MCC-26) | Potency (MKL-1) | Potency (MKL-2) | Potency (UISO) | Potency (WaGa) | Potency (C33A) | Potency (CAOV3) | Potency (CASKI) | Potency (Es-2) | Potency (HeLa) | Potency (Hek293T [3]) | Potency (JEG-3) | Potency (OV90) | Potency (PA-1) | Potency (SKOV3)

C#CC1(O)CC[C@H]2[C@@H]3CCC4=CCCC[C@@H]4[C@H]3CC[C@@]21C (stereo partly specified)
inactive: max response (NIH3T3 [1]) -0.384% | outcome (HACAT) | outcome (HEK293T [4]) | Potency (C33A) | Potency (CAOV3) | Potency (CASKI) | Potency (Es-2) | Potency (HeLa) | Potency (Hek293T [3]) | Potency (JEG-3) | Potency (OV90)

Nc1c(CC(=O)O)cccc1C(=O)c1ccc(Br)cc1
inactive: max response (NIH3T3 [1]) 2.91% | outcome (HACAT) | Potency (MCC-13) | Potency (MCC-26) | Potency (MKL-1) | Potency (MKL-2) | Potency (UISO) | Potency (WaGa) | Potency (C33A) | Potency (CAOV3) | Potency (CASKI) | Potency (Es-2) | Potency (HeLa) | Potency (Hek293T [3]) | Potency (JEG-3) | Potency (OV90) | Potency (PA-1) | Potency (SKOV3)

CC(C)OC(=O)c1cc(C(=O)OC(C)C)cc([N+](=O)[O-])c1
inactive: max response (NIH3T3 [1]) -2.82% | outcome (HACAT) inactive [at 92 µM] | Potency (MCC-13) | Potency (MCC-26) | Potency (MKL-1) | Potency (MKL-2) | Potency (UISO) | Potency (WaGa) | Potency (C33A) | Potency (CAOV3) | Potency (CASKI) | Potency (Es-2) | Potency (HeLa) | Potency (Hek293T [3]) | Potency (JEG-3) | Potency (OV90) | Potency (PA-1)

COc1cc(/C=C/C(=O)N2CCN(CC(=O)N3CCCC3)CC2)cc(OC)c1OC
inactive: outcome (NIH3T3 [1]) | outcome (HACAT) | outcome (NIH3T3 [2]) | Potency (C33A) | Potency (CAOV3) | Potency (CASKI) | Potency (Es-2) | Potency (HeLa) | Potency (Hek293T [3]) | Potency (JEG-3) | Potency (OV90) | Potency (PA-1)

COc1ccc(-c2cc(=S)ss2)cc1
active: Potency (MKL-1) 26600 nM
inactive: outcome (NIH3T3 [1]) | outcome (HACAT) | Potency (MCC-13) | Potency (MCC-26) | outcome (NIH3T3 [2]) | Potency (C33A) | Potency (CAOV3) | Potency (CASKI) | Potency (Es-2) | Potency (HeLa) | Potency (Hek293T [3]) | Potency (JEG-3) | Potency (OV90) | Potency (PA-1) | Potency (SKOV3)

CCCCCCCCCCCCCCCCCC(=O)O
inactive: max response (NIH3T3 [1]) -5.96% | outcome (HACAT) | outcome (HEK293T [4]) | Potency (MCC-13) | Potency (MCC-26) | Potency (MKL-1) | Potency (MKL-2) | Potency (UISO) | Potency (WaGa) | Potency (C33A) | Potency (CAOV3) | Potency (CASKI) | Potency (Es-2) | Potency (HeLa) | Potency (Hek293T [3]) | Potency (JEG-3) | Potency (OV90) | Potency (PA-1) | Potency (SKOV3)

C[C@H](O)[C@H](O)[C@H]1CNc2nc(N)[nH]c(=O)c2N1
inactive: outcome (NIH3T3 [1]) | outcome (HEK293T [4]) | outcome (NIH3T3 [2]) | Potency (C33A) | Potency (CAOV3) | Potency (CASKI) | Potency (Es-2) | Potency (HeLa) | Potency (Hek293T [3]) | Potency (JEG-3) | Potency (OV90) | Potency (PA-1) | Potency (SKOV3)

COc1cccc2c1C(=O)c1c(O)c3c(c(O)c1C2=O)C[C@@](O)(C(=O)CO)C[C@@H]3O[C@H]1C[C@H](N)[C@H](O[C@@H]2CCCCO2)[C@H](C)O1
active: Potency (NIH3T3 [1]) 188 nM | Potency (MCC-13) 3760 nM | Potency (MKL-1) 94.4 nM | Potency (MKL-2) 47.3 nM | Potency (UISO) 2990 nM | Potency (C33A) 10000 nM | Potency (CASKI) 12600 nM | Potency (Es-2) 7080 nM | Potency (Hek293T [3]) 10000 nM | Potency (PA-1) 2510 nM | Potency (SKOV3) 12600 nM
inactive: Potency (HeLa)

CCCCCCCCCCCCCCCC(=O)OC(C)C
inactive: outcome (NIH3T3 [1]) | Potency (MCC-13) | Potency (MKL-1) | Potency (MKL-2) | outcome (NIH3T3 [2]) | Potency (UISO) | Potency (WaGa) | Potency (C33A) | Potency (CAOV3) | Potency (CASKI) | Potency (Es-2) | Potency (HeLa) | Potency (Hek293T [3]) | Potency (JEG-3) | Potency (OV90) | Potency (PA-1) | Potency (SKOV3)

O=C(O)Cc1ccc2c(c1)C(=O)c1ccccc1CO2
inactive: outcome (NIH3T3 [1]) | Potency (MCC-13) | Potency (MCC-26) | Potency (MKL-1) | Potency (MKL-2) | outcome (NIH3T3 [2]) | Potency (UISO) | Potency (WaGa) | Potency (C33A) | Potency (CAOV3) | Potency (CASKI) | Potency (Es-2) | Potency (HeLa) | Potency (Hek293T [3]) | Potency (JEG-3) | Potency (OV90) | Potency (PA-1) | Potency (SKOV3)

Cc1ccc(C(=O)c2ccc(CC(=O)O)n2C)cc1
inactive: max response (NIH3T3 [1]) 0.61% | Potency (MCC-13) | Potency (MCC-26) | Potency (MKL-1) | Potency (MKL-2) | Potency (UISO) | Potency (WaGa) | Potency (C33A) | Potency (CAOV3) | Potency (CASKI) | Potency (Es-2) | Potency (HeLa) | Potency (Hek293T [3]) | Potency (JEG-3) | Potency (OV90) | Potency (PA-1) | Potency (SKOV3)

CN(C)c1ccc(C(=C2C=CC(=[N+](C)C)C=C2)c2ccccc2)cc1
active: Potency (NIH3T3 [1]) 237 nM | Potency (MCC-13) 37.6 nM | Potency (MKL-1) 37.6 nM | Potency (MKL-2) 13.3 nM | Potency (UISO) 66.8 nM | Potency (C33A) 2000 nM | Potency (Es-2) 1780 nM | Potency (HeLa) 2510 nM | Potency (Hek293T [3]) 2510 nM | Potency (OV90) 11200 nM | Potency (PA-1) 1260 nM | Potency (SKOV3) 1120 nM
